High-throughput results from PubChem.
Most compounds without a hit are left out; they make up all but 19% or so of the library.
DT40 TDP1 no CPT = qHTS for Inhibitors of human tyrosyl-DNA phosphodiesterase 1 (TDP1): qHTS in cells in absence of CPT; DT40 Tdp1-/- hTDP1 cells, no CPT, ATP luminescence, 48 h; actives 15% (n = 420,000); Potency, µM (series often up to 46.2 µM), most hits filed as inhibitors; AID 686978, 2013; also: nearly all actives have a fitted effect of over 55% in size
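Chicken DT40 Tdp1-/- cells complemented with human TDP1, screened without camptothecin (DMSO vehicle only), 400 cells/well. Compounds pin-transferred, cells incubated at 37 °C for at least 48 hr. Growth read as ATP-dependent luminescence (CellTiter-Glo, 30 min at RT).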
HT1080NT lethal = kills 2HG-producing HT-1080-NT fibrosarcoma cells; actives 1.6% (n = 360,000); Potency, µM (titrated, usually from 46.1 µM), usual class: cytotoxic; HT-1080-NT fibrosarcoma viability, CellTiter-Glo ATP luminescence, 48 h;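 also: NT is the 2HG producing partner of a matched IDH1 knockdown line; nearly all actives have a fitted effect of over 55% in size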
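Read-out is CellTiter-Glo luminescence after 10 minutes at room temperature, following 48 hours' compound treatment of HT-1080-NT cells (750 cells/well, RPMI, 5% FBS, 37 degrees C).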
HT1080 IDH1KD tx = toxicity to HT-1080 IDH1 knockdown cells (counter line) | Potency, µM (titrated, usually from 46.1 µM), actives largely listed as cytotoxic | actives 2% (n = 360,000) | HT-1080 IDH1 knockdown viability, ATP luminescence, 48 h
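Using the IDH1-knockdown HT-1080 line run in the same batch and compound series as the NT line, viability after 48 h at 37 °C was determined by CellTiter-Glo luminescence and expressed as % activity.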
DT40 TDP1 CPT = growth inhibition of DT40 Tdp1-/-;hTDP1 cells with camptothecin (screen for TDP1 inhibitors); chicken DT40 Tdp1-/-;hTDP1 cells + 20 nM CPT, ATP luminescence, 48 h; Potency, µM (highest dose often 46.2 µM), usual class: inhibitors; actives 12% (n = 420,000); AID 686979; also: nearly all actives have a fitted effect of over 55% in size
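Cell growth measured by CellTiter-Glo luminescence after a minimum 48 h, 37 C compound exposure with 20 nM CPT in Tdp1-knockout DT40 cells stably expressing hTDP1, seeded 400/well; qHTS titration format.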
ELG1 DNA repair = ELG1-dependent DNA repair inhibition. HEK293T ELG1-luciferase reporter, luminescence, 16 h; DNA damage induced by 5-fluorouridine. Potency, µM (doses to about 46.1 µM), hits mostly inhibitors. actives 2.3% (n = 330,000). AID 504467; also: nearly all actives have a fitted effect of over 55% in size
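DMSO vehicle served as the neutral condition. Each well held 2,000 cells given 5-fluorouridine plus compound; after 16 hr at 37 °C/5% CO2, ONE-Glo was added and luciferase measured 30 min later.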
IL1B secr inh = inflammasome signaling inhibition, IL-1 beta readout | THP-1 LPS/ATP IL-1B secretion, AlphaLISA, 16 h; active compounds read low | activity change, % at 57.5 µM | actives 4.7% (n = 360,000); in the data active = activity change below about -50%; inconclusive = mostly about -30% to -49%
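THP-1 cells pretreated 1 hr with compounds (up to 57.5 uM final), then stimulated with LPS (250 ng/mL final) plus ATP (1.25 mM final); secreted IL-1B measured by AlphaLISA after 16 hr, decreased signal indicating inhibition.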
A number is an active result; i = inactive; ? = inconclusive; nt = not tested or not shown. Unless noted, calls follow the shape of the dose curve; as a rule, active = well fitted curve in the direction sought with a large enough effect; inconclusive = small, poorly fitted or top-dose-only effect, or another doubt; inactive = no such curve, though single readings can be large; an effect the other way counts as inactive or inconclusive.

SMILES	DT40 TDP1 no CPT	HT1080NT lethal	HT1080 IDH1KD tx	DT40 TDP1 CPT	ELG1 DNA repair	IL1B secr inh
Cc1c(C(=O)N2CCC(C)CC2)sc2ncnc(N3CCN(c4ccccc4)CC3)c12	i	i	i	i	i	i
CCOC(=O)CNC(=O)Cn1cnc2c(nnn2-c2ccccc2)c1=O	i	i	i	i	i	i
CC(=O)c1cccc(NS(=O)(=O)c2cc(-c3cnc(C4CC4)o3)ccc2C)c1	5.2µM	21µM	23µM	5.8µM	?	i
COC(=O)c1cccc(CN2C(=O)SC(Nc3ccccc3C)C2=O)c1 (centres undefined)	i	nt	nt	i	nt	nt
CCN(CC)CCNC(CC(=O)Nc1ccc(Cl)cc1Cl)C(=O)O (centres undefined)	i	i	i	i	i	i
CCCCCCCCN1C(=O)[C@H](CC(=O)NCc2ccc(OC)c(OC)c2)C[C@@]2(C(=O)OC)CC(C)(C)CC=C12	18.4µM	?	?	18.4µM	nt	-78.2
Cc1ccc(CSC2=Nc3sccc3C3=NC(=O)CN23)cc1	i	i	i	?	i	i
COc1ccc(Cc2nnc(NC(=O)c3ccc(F)cc3)s2)cc1OC	i	i	i	i	i	i
Nc1[nH]n2c(=O)c3c(nc2c1N=Nc1ccccc1)CCCC3	18.4µM	i	i	?	?	i
CCOC(=O)C1=C(c2ccccc2)N=c2sc(=Cc3cc(OC)c(OC)c(OC)c3)c(=O)n2C1c1cccs1 (centres undefined)	13µM	i	i	8.2µM	nt	?
COc1ccc(NC(=S)N(CCc2c(C)[nH]c3ccccc23)Cc2cccnc2)cc1	i	i	i	?	i	i
O=C(c1ccc(N2CCN(C(=O)c3ccc(F)c(F)c3)CC2)cc1)c1cccc(F)c1	13µM	i	i	23µM	i	i
C[C@H]1CN([C@@H](C)CO)C(=O)c2cc(C#Cc3ccccn3)cnc2O[C@@H]1CN(C)Cc1ccccc1	i	i	i	i	nt	i
Cc1ccc(C(=O)C(C)Oc2cccc(NC(=O)c3ccco3)c2)cc1 (centres undefined)	26µM	i	i	?	?	i
CCNC(=O)c1ccccc1SCc1ccccc1	i	i	i	i	i	i
COc1cccc(N2C(=NC(=O)CCc3ccccc3)SC3CS(=O)(=O)CC32)c1 (centres undefined)	i	i	i	i	?	i
C=CCN1C(=O)c2ccc(C(=O)N(C)CC(=O)Nc3cccc(F)c3)cc2C1=O	i	i	i	i	i	i
COc1ccc(CN2C(=O)CN(C3CCCCCC3)C(=O)C2c2ccc(OC)c(OC)c2)cc1 (centres undefined)	i	i	i	?	i	i
CCCOc1ccc(C(O)(CCN2CCCCC2)c2ccccc2OC)cc1 (centres undefined)	15µM	?	?	18µM	i	i
NS(=O)(=O)c1ccc(CCNC(=O)c2ccc([N+](=O)[O-])s2)cc1	?	?	i	16.4µM	13µM	i
COc1cccc(Nc2nc3ccc(C)cc3nc2-n2nc(C)cc2C)c1	?	nt	nt	i	nt	nt
CCOC(=O)C1(C)CCN1C(=O)c1ccc2ccccc2c1 (centres undefined)	?	i	?	?	nt	i
CC(C)(C)S(=O)N1Cc2cc(C(=O)NCCCN3CCOCC3)nc(-c3cccc(-c4cc5ccccc5o4)c3)c2[C@@H]1CCO (some centres undefined)	18µM	?	?	13µM	nt	i
COCc1cccc(-c2csc(C(C)(NC(C)=O)c3ccccc3)n2)c1 (centres undefined)	18µM	i	i	23µM	nt	i
CCc1ccccc1NC(=O)CN(c1cccc(C)c1C)S(C)(=O)=O	i	nt	nt	i	nt	nt
O=C(N/N=C/c1c(O)ccc2ccccc12)c1cccc(C(F)(F)F)c1	1µM	?	2.3µM	0.65µM	?	i
COC(=O)[C@]12CCCCC=C1N(CCC1=CCCCC1)C(=O)[C@H](CC(=O)NCCc1ccccc1OC)C2	?	?	?	16.4µM	nt	-52.4
CCC(CC)c1nn2c(=O)cc(COc3ccc(NC(=O)c4ccc(Cl)cc4)cc3)nc2s1	i	nt	nt	i	nt	nt
Cn1c2c(c(=O)n(C)c1=O)C(NC(=O)c1cccs1)(C(F)(F)F)C(=O)N2 (centres undefined)	i	i	i	i	i	i
